Most compounds without a hit are left out; they make up all but 0.52% or so of the library.
TRPML1 blocker: qHTS for Inhibitors of the Human Mucolipin Transient Receptor Potential 1 (TRPML1). Mucolipin-1 (Homo sapiens), Q9GZU1. TRPML1-inducible cells, Ca2+ dye fluorescence, FDSS; stronger effect = lower value; inhibition of EC80 agonist-evoked calcium signal. activity change, negative = inhibition, % (no concentration beside the values). actives 0.02% (n = 390,000). AID 624415, 2012; in the data active = activity change below about -50%; inconclusive = between about -30% and that limit;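 note: stimulus is agonist 54-4 at its EC80 concentration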
Target sequence (Q9GZU1 whole entry, looked up): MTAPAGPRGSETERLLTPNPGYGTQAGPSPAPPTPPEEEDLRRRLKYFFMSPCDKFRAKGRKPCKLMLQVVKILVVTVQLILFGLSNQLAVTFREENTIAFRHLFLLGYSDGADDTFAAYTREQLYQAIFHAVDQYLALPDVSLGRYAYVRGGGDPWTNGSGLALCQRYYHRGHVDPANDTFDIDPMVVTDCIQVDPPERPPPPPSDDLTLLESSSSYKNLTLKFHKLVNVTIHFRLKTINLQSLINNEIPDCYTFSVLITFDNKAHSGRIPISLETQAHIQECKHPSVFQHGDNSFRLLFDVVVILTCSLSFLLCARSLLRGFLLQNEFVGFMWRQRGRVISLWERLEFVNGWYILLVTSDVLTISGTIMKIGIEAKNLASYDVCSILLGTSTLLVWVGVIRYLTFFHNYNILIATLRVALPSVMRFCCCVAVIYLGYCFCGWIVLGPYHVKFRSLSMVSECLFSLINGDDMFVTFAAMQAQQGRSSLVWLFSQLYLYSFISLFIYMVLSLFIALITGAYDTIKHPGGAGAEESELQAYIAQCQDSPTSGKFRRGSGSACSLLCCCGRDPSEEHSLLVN
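TRPML1-DL cells, Tet-induced overnight (~16 h, 37 °C) at 1,500 cells/well, were loaded with Ca8 no-wash dye plus quencher for 45-90 min at room temperature. Compounds were pinned during FDSS kinetic reading; agonist 54-4 at EC80 (4 uM final) then added.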
PINK1 expr mod: A Quantitative High throughput Screen to Identify Chemical Modulators of PINK1 Expression; AID 624263, 2012; Potency, µM (doses to about 76.6 µM), actives largely listed as activators; PINK1 immunofluorescence, high-content cytometry, 24 h; actives 0.2% (n = 410,000); active = well fitted activation curve with a large enough effect; inconclusive = small, poorly fitted or top-dose-only effect; cell line not stated here; note: nearly all actives have a fitted effect of over 65% in size
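PINK1 protein level read as immunofluorescence by microplate cytometer in a fixed, stained stable cell line after 24 h exposure to five compound concentrations, with CCCP as control.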
Vif-A3G inh: qHTS for Inhibitors of Vif-A3G Interactions: qHTS; HeLa A3G-eYFP + Vif (tagged APOBEC3G with the HIV-1 protein that degrades it), YFP fluorescence, overnight; Potency, µM (highest dose often 46.1 µM), usual class: inhibitors; actives 0.076% (n = 410,000); AID 602310, 2012; note: nearly all actives have a fitted effect of over 60% in size
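Read-out is eYFP fluorescence (Ex 488/Em 500-530) from Vif-expressing HeLa A3G-eYFP cells; more signal means A3G escaped Vif-mediated degradation. Cells plated overnight, compound pinned in, incubated overnight at 37 deg C.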
TRPML1 agonist: qHTS for Agonists of the Human Mucolipin Transient Receptor Potential 1 (TRPML1); TRPML1-expressing cells, Ca2+ dye fluorescence, FDSS; activation, % (no concentration beside the values); actives 0.12% (n = 410,000); Mucolipin-1 (Homo sapiens), Q9GZU1; in the data active = activation above about 50%; inconclusive = mostly about 30% to 49%
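In this qHTS format, compounds were pin-transferred onto Ca8-dye-loaded TRPML1-DL cells induced with Tet overnight, and intracellular Ca2+ fluorescence was recorded kinetically for 110 s after a 10 s baseline. A subsequent 4uM final 54-4 (EC80) addition followed by a second 110 s read served as the antagonist phase.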
Vif-A3F inh: qHTS for Inhibitors of Vif-A3F Interactions: qHTS. HeLa A3F-eYFP + Vif (tagged APOBEC3F with the HIV-1 protein that degrades it), YFP fluorescence increase. Potency, µM (titrated, usually from 46.1 µM). actives 0.2% (n = 390,000). AID 602313, 2012; note: nearly all actives have a fitted effect of over 65% in size
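Fluorescence increase (Ex 488/Em 500-530) after overnight compound treatment at 37 deg C flags inhibition of Vif-driven A3F-eYFP loss in stable HeLa A3F-eYFP/Vif cells seeded overnight beforehand.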
Large screens that a line does not name were inactive. Unless noted, calls come from the whole dose curve; as a rule, active = well fitted curve in the direction sought with a large enough effect; inconclusive = small, poorly fitted or top-dose-only effect, or another doubt; inactive = no such curve, though single readings can be large; an effect the other way counts as inactive or inconclusive.

Cc1oc(-c2ccccc2NC(=O)C2CCCO2)nc1CNC(=O)c1cc(Cl)ccc1F (centres undefined)	none (no result: TRPML1 blocker, Vif-A3G inh, TRPML1 agonist, Vif-A3F inh)
CCc1c(C)sc(NC(=O)Cc2ccccc2C)c1C(=O)N1CCOCC1	none
CC(=O)Nc1ccc(Sc2ncccc2C(=O)Nc2ccc(OC(F)(F)F)cc2)cn1	TRPML1 agonist 52
CCOC(=O)c1c(C)c(C(=O)NCCOC)c(C)n1CC	none
CCCCN1C(=O)C2Cc3c([nH]c4ccccc34)CN2C1=S (centres undefined)	Vif-A3G inh 8.91µM
CCn1cc(C(=O)O)c(=O)c2cc(F)c(N/N=C/c3ccccc3[N+](=O)[O-])cc21	PINK1 expr mod 40µM
N#C/C(=C\c1ccc(-c2ccc([N+](=O)[O-])cc2)o1)C(=O)Nc1nc(-c2cccs2)cs1	TRPML1 blocker -101.0, Vif-A3F inh inconclusive
C(=Cc1cnnc2ccccc12)c1ccccc1	none
CCOc1cccc2cc(C(=O)NCc3cccnc3)c(=O)oc12	PINK1 expr mod 11.2µM
Cc1ccc(NC(=O)c2cc(C(=O)c3cc(Cl)ccc3O)cn(-c3ccc(C)cc3)c2=O)cc1	PINK1 expr mod 35.5µM
N=c1c2c(n(Cc3ccc(Br)cc3)c3c1CCC3)CCCC2	PINK1 expr mod 35µM
O=C(O)c1ccccc1C(=O)Nc1ccc(Br)c(C(F)(F)F)c1	none
Cc1ccccc1Cn1cc(S(=O)(=O)c2ccc(F)cc2)c(=O)c2cc3c(cc21)OCO3	none
COc1cccc(/C=N/Nc2nc(Nc3ccccc3)nc(-n3nc(C)cc3C)n2)c1O	TRPML1 blocker -52
CCOC(=O)N1C(=O)NC(=O)C1c1ccc(OC)cc1 (centres undefined)	none
O=C(Nc1cc(Cl)ccc1O)c1snnc1-c1ccccc1	PINK1 expr mod 11.2µM
Cc1ccc(C)c2nc(SCC(=O)Nc3ccc4c(c3)OCO4)c(C#N)cc12	none
COc1cccc(/C=N/n2c(C3CCCCC3)n[nH]c2=S)c1	Vif-A3G inh 7.08µM
Cc1cccc(NC(=O)c2ccc(NCCc3ccccc3)c([N+](=O)[O-])c2)c1	PINK1 expr mod 14.1µM, Vif-A3F inh inconclusive
CC(/C=C1\SC(=S)N(CCC(=O)Nc2nc(C)cs2)C1=O)=C\c1ccccc1	PINK1 expr mod 40µM
Cc1cc2ccccn2c1C(=O)c1cccc([N+](=O)[O-])c1	none
O=C1c2ccc([N+](=O)[O-])cc2C(=O)N1Cc1cccnc1	none
CC(=O)Nc1sc(N/N=C/c2ccc(C)cc2)nc1-c1ccc(C)cc1	none
Cc1cc(S(=O)(=O)Nc2ccc(C(=O)NCc3ccncc3)cc2)ccc1F	none
O=C1c2ccccc2NC(c2cn[nH]c2-c2ccccc2)N1O (centres undefined)	TRPML1 blocker -58
CCn1nc(-c2ccccc2)c2nc3ccccc3nc21	Vif-A3G inh 12.6µM, TRPML1 agonist inconclusive, Vif-A3F inh 25.1µM
CN(C)N1C(N)=C(C#N)C(c2ccsc2)C2=C1CC(C)(C)CC2=O (centres undefined)	none
O=c1c(O)c(-c2cccs2)oc2ccccc12	Vif-A3G inh inconclusive, TRPML1 agonist 55, Vif-A3F inh 2.8µM
c1cc(SC2CCCCC2)cc(-c2nc3cnccn3c2NC2CCCCC2)c1	Vif-A3G inh inconclusive, Vif-A3F inh 25µM
COc1cc(/C=C(/C#N)c2nc3ccccc3[nH]2)ccc1OCC(=O)Nc1ccccc1C(C)C	TRPML1 blocker inconclusive, PINK1 expr mod inconclusive, Vif-A3F inh 10µM
Cc1ccc(NC(=S)NC(C)CCc2ccccc2)cc1C (centres undefined)	PINK1 expr mod inconclusive
COc1ccc(/C=C(/C(=O)c2ccc(Cl)cc2Cl)n2cncn2)cc1	none
O=C(NCc1ccccc1)c1ccc(C(=O)N(C2CCCCC2)C2CCCCC2)cc1	TRPML1 blocker inconclusive, TRPML1 agonist 118.6
COc1ccc(CCNC(=O)c2cc(-c3ccncc3)nc3ccc(S(=O)(=O)N4CCOCC4)cc23)cc1OC	none
Cc1ccc(-c2nn3c(-c4ccccc4)nnc3o2)cc1	none
CC(Nc1oc(-c2ccc(COc3ccccc3)o2)nc1C#N)c1ccccc1 (centres undefined)	Vif-A3F inh 10µM
COc1ccc(-c2noc3c2-c2nc(-c4cccc(C)c4)sc2CC3)cc1	none
O=C(N=c1ccn(-c2nc3ccccc3nc2NS(=O)(=O)c2ccccc2)cc1)c1cccs1	Vif-A3G inh inconclusive, Vif-A3F inh 25µM
O=C(NC(=S)Nc1cccc(Cl)c1N1CCCCC1)c1ccc2c(c1)OCCO2	Vif-A3F inh inconclusive
CCc1nc2ccccc2n(CCOCCn2c(=O)c(CC)nc3ccccc32)c1=O	PINK1 expr mod 10µM
C[C@H](NC(=O)[C@@H]1CSC2c3ccccc3C(=O)N21)C(=O)NC1CCCC1 (some centres undefined)	Vif-A3G inh 5µM
CCCCCCn1c(=O)[nH]c2nc3cc(N)c(C)cc3nc2c1=O	PINK1 expr mod inconclusive, TRPML1 agonist 69.8, Vif-A3F inh inconclusive
CCn1cc(C(=O)O)c(=O)c2cc(F)c(N3CCN(C(=S)Nc4ccccc4OC)CC3)cc21	none
O=C(CSc1ccc2ccccc2c1)Nc1ccncc1	PINK1 expr mod 12.6µM
Cc1cc(C(N)=O)nn1-c1c(Cl)cc(Cl)cc1Cl	none
O=C(Nc1cccc(Cl)c1Cl)c1snnc1-c1ccccc1	none
Cc1cc(C)c(S(=O)(=O)n2ccc3ccccc32)c(C)c1	PINK1 expr mod 39.8µM
Cc1ccc(Nc2c(-c3ccc(C)s3)nc3cccc(C)n23)cc1	none (no result: TRPML1 blocker, Vif-A3G inh, Vif-A3F inh)
C=C1C=C(C(F)F)n2ncc(C(=O)NCCc3ccc(Cl)cc3)c2N1	none (no result: TRPML1 blocker, Vif-A3F inh)
Cc1nn(-c2ccccc2)c2ncc(C(=O)c3cc(Cl)ccc3O)cc12	PINK1 expr mod 28µM
Nc1nc(SCc2ccc(Cl)cc2Cl)nc2nc3c(cc12)CCCC3	PINK1 expr mod inconclusive, Vif-A3G inh inconclusive, Vif-A3F inh 22µM
O=C(CN1C(=O)CSc2ncccc21)Nc1cccc(Cl)c1	Vif-A3G inh inconclusive, Vif-A3F inh 10µM
O=C(NNc1ncc(C(F)(F)F)cc1Cl)c1ccc(Cl)c(Cl)c1	none
C[n+]1c(-c2ccccc2)cc2c(=Cc3ccc([N+](=O)[O-])cc3)c3ccccc3n21	PINK1 expr mod 4.47µM
COC(=O)c1ccc(C)cc1C1CN=NC12Cc1cc(C)ccc1C2=O (centres undefined)	Vif-A3G inh inconclusive, TRPML1 agonist 95

Compound activity deposited in PubChem BioAssay by National Center for Advancing Translational Sciences (NCATS).
